Luc counter: Counterscreen for Luciferase (Kinase-Glo TM) Inhibition | Luciferin 4-monooxygenase (Photuris pensylvanica), Q27757 | Kinase-Glo luciferase, ATP luminescence, 8 min | Potency, µM (highest dose often 38.3 µM), inactives show at the highest dose activity change, negative = inhibition, hits mostly inhibitors | 200,000 compounds, 0.28% hits; note: % is set by controls: 0 for no effect and ±100 for the full control effect; nearly all actives have a fitted effect of over 60% in size
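Substrate mix (final 50 mM imidazole pH 7.2, 50 mM KCl, 7 mM MgCl2, 10 uM ATP, 0.01% Tween 20, 0.05% BSA) plus pin-tool compound, then Kinase-Glo detection mix; 8 min ambient, luminescence read.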
FLuc counter: qHTS profiling assay for firefly luciferase inhibitor/activator using purifed enzyme and Km concentrations of substrates (counterscreen for miR-21 project); Luciferin 4-monooxygenase (Photinus pyralis), P08659; purified FLuc, Km substrates, luminescence inhibition; Potency, µM (series often up to 57.5 µM), for inactives: at the highest dose activity change, negative = inhibition, usual class: inhibitors; 360,000 compounds, 6.9% hits; AID 588342, 2011;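 note: plate controls were vehicle for no effect and reference inhibitor for full effect; nearly all actives have a fitted effect of over 55% in size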
Target sequence (P08659 whole entry, looked up): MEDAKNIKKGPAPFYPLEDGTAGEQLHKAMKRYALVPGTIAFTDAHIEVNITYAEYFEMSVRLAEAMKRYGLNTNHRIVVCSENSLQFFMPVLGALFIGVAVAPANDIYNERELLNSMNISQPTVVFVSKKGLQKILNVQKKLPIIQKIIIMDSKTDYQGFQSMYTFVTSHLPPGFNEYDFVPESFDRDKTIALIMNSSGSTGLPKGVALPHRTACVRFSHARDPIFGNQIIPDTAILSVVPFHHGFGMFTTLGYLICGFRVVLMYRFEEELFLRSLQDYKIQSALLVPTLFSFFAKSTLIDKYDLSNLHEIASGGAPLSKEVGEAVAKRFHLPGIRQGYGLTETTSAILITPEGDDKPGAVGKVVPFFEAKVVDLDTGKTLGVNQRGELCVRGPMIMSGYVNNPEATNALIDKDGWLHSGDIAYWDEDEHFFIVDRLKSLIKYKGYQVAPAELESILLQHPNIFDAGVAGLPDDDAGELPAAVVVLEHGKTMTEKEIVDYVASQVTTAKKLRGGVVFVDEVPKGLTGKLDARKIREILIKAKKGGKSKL
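Biochemical qHTS of compounds, final roughly 60 µM downward over six points, against 10 nM purified firefly luciferase using Km concentrations of substrates (10 uM D-luciferin, 10 uM ATP) in Tris acetate pH 7.5 buffer; luminescence output.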
SMN2 splice up: qHTS Assay for Enhancers of SMN2 Splice Variant Expression; HEK293 SMN2-luciferase splicing reporter, luminescence, 30-36 h; AID 1458, 2008; Potency, µM (titrated, usually from 46.1 µM), inactives show top-dose activity change, positive = activation, most hits filed as activators; 210,000 compounds, 2.8% hits; note: % of control where 0% means no effect; nearly all actives have a fitted effect of over 55% in size
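HEK293 cells carry an SMN2 minigene-luciferase reporter in which exon 7 inclusion puts luciferase in frame. Cells were seeded at 2000 cells/well, attached for 10-12 hours, then exposed to compounds for 30-36 hours at 37C before ONE-Glo luminescence.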
Rab9 prom act: qHTS Assay for Rab9 Promoter Activators | 320,000 compounds, 2.8% hits | Potency, µM (top dose mostly 9.22 µM), inactives show top-dose activation, negative = inhibition, actives largely listed as activators | Huh7 Rab9 promoter-luciferase reporter, luminescence, 24 h | AID 485297, 2010; note: % of control where 0% means no effect; nearly all actives have a fitted effect of over 60% in size
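Luciferase signal after 10 min detection reagent at ambient indicates Rab9 promoter upregulation; stably transfected Huh7 cells were treated 24 h with compound in DMSO at 37 °C, 5% CO2.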
NPC1 prom act: qHTS Assay for NPC1 Promoter Activators | Huh7 NPC1 promoter luciferase reporter, 24 h | Potency, µM (titrated, usually from 9.22 µM), inactives show at the highest dose activation, usual class: activators | 320,000 compounds, 2.4% hits | AID 485313, 2010; note: % of control where 0% means no effect; nearly all actives have a fitted effect of over 60% in size
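Huh7 reporter cells (NPC1 promoter driving luciferase) are dosed with compound for 24 h at 37 °C, 5% CO2; luciferase detection reagent is then added and luminescence measured after 10 min at ambient temperature.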
* hit, by the source's call; ? = inconclusive; . = no result given; [ ] = remark or other dose. Only some compounds are listed: those with a hit (about 7.3% of all), similar ones and a draw of the others. Calls come from the whole dose curve; as a rule, active = well fitted curve in the direction sought with a large enough effect; inconclusive = small, poorly fitted or top-dose-only effect, or another doubt; inactive = no such curve, though single readings can be large; an effect the other way counts as inactive or inconclusive. Potency is the fitted concentration of half-maximal effect.

SMILES | Luc counter | FLuc counter | SMN2 splice up | Rab9 prom act | NPC1 prom act
CCN(CC)S(=O)(=O)c1ccc2oc(Nc3ccc(OC)cc3OC)nc2c1 | . | -8% | . | 1% | 0%
COc1ccc(-c2csc(NC(=O)c3ccco3)n2)cc1 | 0% | 9.5µM* | 7.9µM* | 2.2µM* | 2.8µM*
CC(C)N(C(=O)Cn1cc(SCC(=O)Nc2ccccc2F)c2ccccc21)C(C)C | . | 0% | . | . | .
Cc1cc(Nc2ccc(Br)c(C)c2)n2nc(-c3ccco3)nc2n1 | . | -1% | . | . | .
Cn1c(-c2ccccc2)cc2onc(-c3ccccc3)c2c1=O | . | 0.17µM* | . | 40µM* | 0.079µM*
Cc1nc2c(c(C)nn2C(C)(C)C)c(C)c1CCC(=O)Nc1ccc(Br)cc1Br | . | -3% | -10% | . | .
COc1ccc(Cl)cc1C(=O)Nc1ccncc1 | . | -19% | . | 7% | -5%
CCN(CC)S(=O)(=O)c1cccc(NC(=O)/C=C/c2ccc([N+](=O)[O-])cc2)c1 | 4% | -16% | -13% | -3% | -1%
Cc1ccc(-c2nc3ncccc3n2O)cc1 | . | -14% | . | -5% | 4%
O=C(COc1ccc(F)cc1Br)NCc1ccccn1 | -3% | ? | -7% | . | .
Cc1cccn2cc(-c3cccc(NC(=O)c4cccs4)c3)nc12 | 0% | 4.8µM* | 18% | 24% | 13%
Cc1cccc(N2CCN(c3ncnc4c3nc3n4CCCCC3)CC2)c1C | . | 2% | . | . | .
Cc1ccc(OCC(=O)N/N=C/c2cccn2C)cc1C | . | ? | . | 5% | 0%
O=C(CCSCc1ccccc1)Nc1ccc2c(c1)OCCO2 | -1% | 9.5µM* | . | 10% | -2%
Cn1ncc([N+](=O)[O-])c1C(=O)Nc1ccc(-c2nc3ccccc3[nH]2)cc1 | 4% | 21µM* | ? | ? | ?
CCN(CC)c1ccc(N=Cc2ccccc2[N+](=O)[O-])cc1 | -4% | 3.8µM* | -22% | 3% | -1%
COc1cccc(NC(=O)COc2cc(O)c3c(c2)OC(C)(C)CC3=O)c1 | . | 4.3µM* | . | ? | ?
CCc1ccccc1NC(=O)/C(C#N)=C/c1ccc(Sc2ccccc2)o1 | 1% | ? | -26% | -4% | 0%
COC(=O)Nc1ccc2c(c1)OCO2 | 0% | ? | 17% | 5% | -1%
CCCNC(=O)C1CCC(Cn2c(=O)c3sccc3n(CC(=O)N3CCCC3)c2=O)CC1 (stereo not given) | . | -3% | . | . | .
CCN1CCCC1CNC(=O)c1ccc(Cc2nc3ccccc3[nH]2)cc1 (stereo not given) | 2% | . | . | . | .
CCCCC(CC)c1nnc(NC(=O)c2cccs2)s1 (stereo not given) | 2% | ? | . | -11% | -6%
O=C(Nc1cccc(Cl)c1)O/N=C\c1ccncc1 | -5% | ? | . | 1% | -1%
CCCN1C(=O)C(NC(=O)c2ccccc2OC)(C(F)(F)F)C(C(=O)OC)=C1C (stereo not given) | . | -3% | -15% | . | .
COc1ccc(OC)c(NC(=O)c2oc(=O)c3ccccc3c2-c2ccccc2)c1 | . | 0% | . | . | .
SMILES | Luc counter | FLuc counter | SMN2 splice up | Rab9 prom act | NPC1 prom act
CC(C)(C)NC(=O)CSc1nc2ccc(NC(=O)CSc3nnnn3Cc3ccccc3)cc2s1 | 14% | ? | -93% | -14% | -9%
COc1ccccc1N1CCN(C(=O)/C=C/c2ccc(C)cc2)CC1 | 2% | -17% | -7% | -5% | -1%
CCOC(=O)c1ccc(N=NN(C)C)cc1 | . | 19µM* | . | ? | ?
C=CC(=O)c1ccc(CCCCCC)cc1 | . | . | . | -7%[46.1 µM] | -4%[46.1 µM]
CCCS(=O)(=O)c1c(S(=O)(=O)CCC)c2cc(C(C)(C)C)ccn2c1C(=O)c1ccc(OC)c(OC)c1 | . | 1% | . | . | .
COc1ccccc1Nc1nc(NCc2ccco2)c2ccccc2n1 | . | 19µM* | . | -14% | 2%
COc1ccc(C(=O)Nc2ccccc2C(=O)N/N=C/c2ccncc2)cc1OC | . | 0.24µM* | . | ? | 2µM*
CCc1ccc(C2C(C(=O)Nc3ccccc3OC)=C(C)Nc3nc(SCc4ccccc4)nn32)cc1 (stereo not given) | . | 4% | -1% | . | .
COc1cccc(-c2nn(-c3ccc(C)cc3)cc2C(=O)NCC(c2cccs2)N2CCOCC2)c1 (stereo not given) | . | ? | . | -1% | -4%
Cc1ccc(C(=O)c2cn(CC(=O)NC3CCCCC3)c3nc(C)ccc3c2=O)cc1 | . | 4% | . | . | .
COc1ccc(-c2cc(C(F)(F)F)n3nc(C(=O)Nc4sc5c(c4C#N)CCC(C)C5)cc3n2)cc1OC (stereo not given) | . | -13% | 0% | . | .
c1ccc(-c2nnc(-c3ccco3)o2)cc1 | ? | 21µM* | . | 3.2µM* | 3.2µM*
C=CCn1cccc(C(=O)Nc2ccc(SC)cc2)c1=O | . | 12µM* | . | 4µM* | ?
COc1cc(C2=N/C(=C\c3ccccc3)C(=O)O2)cc(OC)c1OC | 5% | . | -2% | . | .
CC(C)(C)NC(=O)CSc1nc2ccc(NC(=O)CSc3nnc(N)s3)cc2s1 | -2% | 12µM* | -24% | -3% | -5%
Cc1cccc(-n2c(SCC(=O)Nc3ccc(C)c(C)c3)nc3n[nH]c(C)c3c2=N)c1 | . | -8% | . | . | .
COc1ccc(-c2cc(C(=O)NCc3cccnc3)no2)cc1 | -10% | 12µM* | 7% | ? | ?
CCc1n[n+](CC(=O)c2ccccc2)c(N)s1 | 10µM* | 2.4µM* | 4µM* | 0.5µM* | 0.32µM*
CC(C)(C)c1ccc(-c2nnc(SCC(=O)O)n2N)cc1 | -4% | 11µM* | 4% | 8% | 17%
[N-]=[N+]=NC[C@@H]1O[C@@H](n2cnc3c(N)ncnc32)[C@@H]2O[C@@H]21 | -2%[7.66 µM] | . | -4%[9.22 µM] | . | .
N[C@@]1(C(=O)O)CCC[C@@H]1C(=O)O | 0%[7.66 µM] | . | -7%[9.22 µM] | . | .
Cc1cc(Nc2ccccc2)n(-c2ccc(C(=O)O)cc2)n1 | 4% | -14% | -1% | -2% | -4%
CCc1ccc2c(CN(C)Cc3ccccc3OC)cc(=O)oc2c1 | . | 17µM* | . | 0% | 0%
COc1ccc(/C(N)=N/OC(=O)c2cccs2)cc1 | . | 1.9µM* | . | 1.3µM* | 1.4µM*
Cc1ccc(CCNC(=O)c2cccc(Nc3nc4ccccc4nc3-n3nc(C)cc3C)c2)cc1 | . | -6% | -2% | . | .
O=C(COC(=O)c1cc(S(=O)(=O)Nc2ccccc2Cl)ccc1O)Nc1nc2ccccc2s1 | 2% | 21µM* | 16% | ? | 6%
O=c1cc(-c2ccccc2O)oc2cc(O)ccc12 | -11% | . | 25µM* | . | .

Source: PubChem
